CYP2C19 activ: increases human CYP2C19 enzyme activity. P33261. 96,000 tested, under 10 active. recombinant CYP2C19, luciferin-H EGE luminescence; active compounds read high; 0 = fully inhibited enzyme, 1 = untreated enzyme. activation factor at 5 µM. AID 1025;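 active = activation factor of at least 2 at 5 µM in the primary screen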;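 note: 0 = wells with 2.5 mM tranylcypromine and 1 = vehicle-only wells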
CYP2C9 inh: blocks human cytochrome P450 2C9; 96,000 compounds, 20% hits; inhibition, % at 5 µM; CYP2C9 Supersomes, luciferin-H conversion, luminescence; AID 777; P11712;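 active = blocking of liver enzyme CYP2C9 beyond about 50% at 5 µM, limit read from the data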
Target sequence (P11712 whole entry, looked up): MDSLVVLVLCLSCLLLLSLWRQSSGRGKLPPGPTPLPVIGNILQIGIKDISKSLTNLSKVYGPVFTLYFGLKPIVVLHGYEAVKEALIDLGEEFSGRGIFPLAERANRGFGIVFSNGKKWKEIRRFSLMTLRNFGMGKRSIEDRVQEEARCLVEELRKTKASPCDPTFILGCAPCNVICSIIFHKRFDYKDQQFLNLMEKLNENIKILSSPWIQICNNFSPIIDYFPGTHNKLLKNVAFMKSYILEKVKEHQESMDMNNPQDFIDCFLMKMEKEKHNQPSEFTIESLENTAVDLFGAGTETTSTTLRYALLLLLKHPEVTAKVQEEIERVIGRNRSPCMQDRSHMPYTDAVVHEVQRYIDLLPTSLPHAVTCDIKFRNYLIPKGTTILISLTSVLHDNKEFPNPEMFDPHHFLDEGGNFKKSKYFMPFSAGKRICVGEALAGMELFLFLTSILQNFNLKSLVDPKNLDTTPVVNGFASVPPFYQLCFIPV
CYP2C9 act: increases human cytochrome P450 2C9 activity. recombinant CYP2C9, luciferin-H conversion, luminescence; active compounds read high; factor 1 = untreated enzyme, 0 = blocked. P11712. 96,000 compounds, 1.4% hits. activation factor at 5 µM. AID 1024;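 active = activation factor of 2 or more for CYP2C9 at a 5 µM dose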;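 note: 0 = sulfaphenazole-blocked wells and 1 = vehicle-only wells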
CYP2C19 inhib: blocks human cytochrome P450 2C19. P33261. CYP2C19 Supersomes, luciferin-H EGE luminescence, 30 min. inhibition, % at 5 µM. 96,000 compounds, 21% hits;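 active = CYP2C19 inhibition above a set limit at 5 µM in the primary screen, cut at about 50% in these data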;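 note: plate controls were negative control wells for no effect and 2.5 mM tranylcypromine positive control for full effect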
An asterisk follows results filed as active. Sampled rows, rich in hits. Any-hit rate of the full collection: about 31%.

SMILES	CYP2C19 activ	CYP2C9 inh	CYP2C9 act	CYP2C19 inhib
C=CCc1cc(C(=O)N2CCCCC2)ccc1O	0.1	34	0.7	89*
Cc1c(Cl)cccc1NC(=S)NNc1ncc(C(F)(F)F)cc1Cl	0.1	-116	2.2*	91*
CCCc1n[nH]c2c1C(=O)C(C(=O)OC)C(C)(C)C2 (stereo unspecified)	0.1	17	0.8	86*
Cc1ccc2oc(=O)c3cnn(CC(=O)NCCC(C)C)c3c2c1	0.9	18	0.8	14
Fc1ccc(N2CCN(C(c3cccs3)c3nnnn3C3CCCC3)CC2)cc1 (stereo unspecified)	0	98*	0	96*
CCCOc1ccc(Cn2cnc3ccccc32)cc1	0.4	87*	0.1	65*
O=C(CNS(=O)(=O)c1ccc(Br)s1)Nc1ccc2c(c1)OCCO2	0.8	75*	0.3	19
O=C(CCc1ccc(CCC(=O)c2cccs2)s1)c1cccs1	0.1	93*	0.1	89*
O=C(c1cnccn1)N1CCN(C/C=C/c2ccccc2)CC1	0.9	3	1	8
CCn1c(=O)c2c3c(sc2n2c(=S)[nH]nc12)CCC3	0.2	97*	0	80*
Cc1ccc(-c2noc(CCC(=O)NC3CCN(Cc4ccccc4)CC3)n2)cc1	0.5	72*	0.3	55*
COc1ccc(/C(O)=C2/C(=O)C(=O)N(CCCN(C)C)C2c2ccc(C)o2)cc1Cl (stereo unspecified)	1	33	0.7	2
CCOc1ccc(N(CC(=O)O)S(=O)(=O)c2ccc(OC)c(OC)c2)cc1	1	7	0.9	5
COc1cc(Nc2nnc(C)s2)c(Cl)cc1Cl	0.8	9	0.9	21
Cc1ccc(NC(=O)Nc2nc(-c3ccc(C)s3)cs2)cc1	0.8	25	0.8	18
CC(=O)c1nc(N2C(=O)CC(Cc3cccc(C)c3)C2=O)sc1C (stereo unspecified)	0.6	49	0.5	37
CCOC(=O)C1=C(C)NC(=O)NC1/C=C/c1ccccc1 (stereo unspecified)	0.8	25	0.8	24
Cc1cc(C(=O)c2cnc(/N=C/N(C)C)s2)cc(C)c1O	0.6	-103	2*	41
Cc1cccc2sc(NC(=O)CN(C)S(=O)(=O)c3ccc(Br)s3)nc12	0.4	-12	1.1	62*
O=C1c2[nH]nc(-c3ccccc3O)c2C(c2ccc(F)cc2)N1CC1CCCO1 (stereo unspecified)	0.8	15	0.8	22
Nc1nnc(C(c2ccccc2)c2ccccc2)s1	0.6	33	0.7	37
COCCn1c(SCC(=O)Nc2cccc(S(N)(=O)=O)c2)nc2ccccc21	0.7	18	0.8	31
O=C(O)c1cccc(S(=O)(=O)N2CCSCC2)c1	1.2	-21	1.2	-18
O=C(COc1cccc(C(F)(F)F)c1)NCCCN1CCCC1=O	0.8	26	0.7	16
Cn1ccnc1C(O)(c1nnc(-c2ccccc2)o1)C(F)(F)F (stereo unspecified)	1.1	-4	1	-8
SMILES	CYP2C19 activ	CYP2C9 inh	CYP2C9 act	CYP2C19 inhib
CCC(=O)Nc1nnc(SCCOC)s1	1.1	-18	1.2	-9
Cc1cc(C)n(-c2nc3ccccc3nc2N2CCN(C(=O)c3ccc(Cl)cc3)CC2)n1	0.5	60*	0.4	48
N#CC1=C(S)N=C(N)C(c2nc(-c3ccccc3)cs2)C12CCCC2 (stereo unspecified)	0.1	98*	0	86*
Cc1cccc(C)c1Oc1nc(-c2ccccc2)ncc1S(=O)(=O)c1ccccc1	0.7	85*	0.2	32
O=C(N/N=C\c1ccc(CN(Cc2ccc(Cl)cc2)S(=O)(=O)c2ccccc2)o1)C(=O)Nc1ccc(F)cc1	0.2	76*	0.2	82*
CCOC(=O)N1CCC(n2c(SCC(=O)N3CCCC3)nc3ccccc3c2=O)CC1	0.8	39	0.6	21
COc1cccc(C(=O)Cn2c(N3CCOCC3)nc3c2c(=O)n(C)c(=O)n3C)c1	0.9	39	0.6	5
Cc1ccc(S(=O)(=O)Cn2nnnc2C(c2ccc(F)cc2)N2CCC(C(N)=O)CC2)cc1 (stereo unspecified)	1	8	0.9	-2
CC1=NOC(=O)/C1=C/c1ccc(-c2ccc(Cl)cc2)o1	0.2	68*	0.3	76*
O=c1c2ccccc2nnn1CSc1nnc(-c2cccc(S(=O)(=O)N3CCCCC3)c2)o1	0.3	81*	0.2	75*
O=C(COc1ccc2ccccc2c1Br)N1CCN(c2ccccn2)CC1	0.2	9	0.9	84*
O=C(CSc1nnc(-c2ccco2)n1Cc1ccccc1)c1ccc(F)cc1	0	92*	0.1	96*
COc1cccc(CSc2nc3sc(C)c(C)c3c(=O)n2Cc2ccco2)c1	0.4	78*	0.2	56*
c1ccc(CNc2ccc3c(c2)ncn3C2CCCCC2)nc1	0.9	13	0.9	8
CCOc1cc(C)c(C(C)C)cc1S(=O)(=O)N1CCOCC1	0.5	16	0.8	45
O=C(NCc1ccc(Cl)cc1)c1ccc(COCC(F)(F)F)o1	0.5	31	0.7	51*
O=S(=O)(c1ccc2c(c1)OCCO2)N1CCN(Cc2ccc3c(c2)OCO3)CC1	0.1	89*	0.1	94*
COCCCn1ccc(O)c(Cc2ccc(F)cc2)c1=O	0.7	18	0.8	33
CC1=C(C(=O)Nc2ccccc2)C(c2ccc(C)cc2)N=C(Nc2nc3ccccc3o2)N1 (stereo unspecified)	0.9	35	0.7	11
O=C(NCc1ccccc1)N1CCN(c2ccc(Cl)c(Cl)c2)CC1	1	22	0.8	-3
Clc1ccc(-c2nnc3sc(-c4ccc(Br)o4)nn23)c(Cl)c1	0.4	21	0.8	58*
O=S(=O)(c1ccccc1)N1CCn2c(nc3ccccc32)C1	0.3	24	0.8	71*
CC(C)N(C(=O)c1ccccc1-c1ccccc1)C(C)C	0.7	20	0.8	26
COc1ccc(N(CC(=O)N2CCCCC2)S(=O)(=O)c2c(C)nn(C)c2C)cc1	0.7	-2	1	28
CCn1c(SCC(=O)NC2CCCCC2)nnc1-c1cc2cccc(OC)c2o1	0.6	-55	1.5	43
SMILES	CYP2C19 activ	CYP2C9 inh	CYP2C9 act	CYP2C19 inhib
CCOC(=O)c1c2ccc(OCC(=O)N/N=C/c3ccccc3C(F)(F)F)cc2n2ccccc12	0.8	59*	0.4	16
Cc1onc(-c2ccccc2Cl)c1C(=O)NCc1cccnc1	0.6	-4	1	36
COc1ccc(OC)c(NS(=O)(=O)c2ccc(NC(C)=O)cc2)c1	0	29	0.7	100*
COc1ccc(C(=O)NC(=O)N2CCCCC2)cc1	1	-6	1.1	-2
CN1CCN(c2cc3c(c4c2[nH]c2ccccc24)C(=O)CC(C)(C)C3)CC1	0.4	78*	0.2	61*
Cc1ccc(-n2c(SCc3cn4ccsc4n3)nc3ccccc3c2=O)cc1	0.8	33	0.7	19
CSc1nc2sc3c(c2c(=O)n1C)CCCC3	1	-4	1	-1
Cc1cccc(NS(=O)(=O)c2cc(C(=O)NCCC3=CCCCC3)ccc2Cl)c1	0.7	68*	0.3	26
O=C1CC(c2cccnc2)c2cc3c(cc2N1)OCO3 (stereo unspecified)	1	4	1	-2

Screening data from PubChem BioAssay.
